# Data: PubChem BioAssay (Tox21)
# Several values for one entry are separate records, joined by “and”; a condition that tells them apart may be missing. Equal entries are not always repeated. Records with an inconclusive call do not appear. Where a call stands in place of a potency, no number is given. Activity calls are given as the source filed them. Calls come from the whole dose curve; as a rule, active = well fitted cell-killing curve with a large enough effect in the repeat runs; inconclusive = weak or mixed curves, or effect the other way; inactive = no such curve, though single readings can be large or run the other way.
# Experiment: qHTS assay to identify small molecule antagonists of the glucocorticoid receptor (GR) signaling pathway - cell viability counter screen (AID 720693); note: nearly all actives have a fitted effect of over 55% in size
# Conditions: GR-bla HeLa viability, CellTiter-Glo luminescence, 18 h, with 5 nM dexamethasone present; series mostly up to 58.5 µM
# Potency is the fitted concentration of half-maximal effect.
row,SMILES,Potency
1,N#CC(C#N)=C(C#N)C#N,inactive
2,O=C1NC(=O)C(=O)C(=O)N1,inactive
3,CON(C)C(=O)Nc1ccc(Cl)cc1,inactive
4,CCCCOC(=O)CCC(=O)OCCCC,inactive
5,C1CCNCC1,inactive
6,O=C1c2ccccc2C(=O)N1SC(Cl)(Cl)Cl,17.1 µM (active) and 13.8 µM (active)
7,C[Si](Cn1cncn1)(c1ccc(F)cc1)c1ccc(F)cc1,inactive
8,FC(Cl)(Cl)C(F)(Cl)Cl,inactive
9,CCCCC(CC)COC(=O)c1c(Br)c(Br)c(Br)c(Br)c1C(=O)OCC(CC)CCCC (stereo not drawn),inactive
10,COc1ccccc1N1CCNCC1,inactive
11,O=C(Cc1ccccc1)c1ccccc1,inactive
12,CCCBr,inactive
13,CCc1ccccc1N,inactive
14,COc1cc(CC(C)N)c(OC)cc1Br (stereo not drawn),inactive
15,C[N+]1(CCC(C(N)=O)(c2ccccc2)c2ccccc2)CCCCC1,inactive
16,CCCCC1C(=O)NC(=O)N(C2CCCCC2)C1=O (stereo not drawn),inactive
17,O=C([O-])c1ccccn1.O=C([O-])c1ccccn1.O=C([O-])c1ccccn1.[Cr+3],inactive
18,C[C@H]1O[C@H](OC2[C@@H](O)[C@@H](O)C(O)[C@H](O)[C@H]2O)[C@@H](N)C[C@@H]1N=C(N)C(=O)O (stereo partly drawn),inactive
19,CC(C)(c1ccccc1)c1cc(-n2nc3ccccc3n2)c(O)c(C(C)(C)c2ccccc2)c1,inactive

row,SMILES,Potency
1,CCCC[P+](CC)(CCCC)CCCC (tested in a mixture with another compound),inactive
2,NNCCO,inactive
3,CCC[N+](CCC)(CCC)CCC,inactive
4,CC(O)CN1CCN(CC(=O)[O-])CCN(CC(=O)[O-])CCN(CC(=O)[O-])CC1.[Gd+3] (stereo not drawn),inactive
5,c1ccc2sc(SNC3CCCCC3)nc2c1,inactive
6,CC(C)(C)c1ccc(CCOc2ncnc3ccccc23)cc1,inactive
7,O=[N+]([O-])O[C@H]1CO[C@H]2[C@@H]1OC[C@H]2O[N+](=O)[O-],inactive
8,CC(C)CCON=O,inactive
9,CC(C)(C)NCC(O)c1ccccc1Cl (stereo not drawn),inactive
10,CCC(C)Cl (stereo not drawn),inactive
11,CCCCCl,inactive
12,O=C(O)C(Cl)(Cl)Br,inactive
13,COC(=O)Cc1ccccc1,inactive
14,OC[P+](CO)(CO)CO,inactive
15,O=C(O)c1cc(Cl)ccc1Cl,inactive
16,CC(C)(C)OOC(C)(C)CCC(C)(C)OOC(C)(C)C,inactive
17,CCCCC#N,inactive
18,C[N+](C)(C)CCOC(=O)C(O)(c1ccccc1)c1ccccc1,inactive
19,CN(C)c1ccc(N=O)cc1,39 µM (active) and 43.6 µM (active)
